The results in this text go back to PubChem BioAssay AID886 (National Center for Advancing Translational Sciences (NCATS), 2007).

Values joined by “and” are separate entries in the source; they are usually repeats but may differ in a detail not shown here. Equal values may be shown once. Among all 73,000 compounds or so, about 2,500 (3.4%) were called active. Inconclusive results (about 7%) are left out. The call rests on the fitted dose curve; in most records, active means well fitted inhibition curve with a large enough effect; inconclusive means small, poorly fitted or top-dose-only effect; inactive means no such curve, though single readings can be large or run the other way. The list comes from a sample in which actives are over-represented; it also holds similar structures and randomly drawn compounds.
On the % scale 0 is the no-effect control and ±100 the full control effect; potency means the concentration at half of the fitted maximal effect.

For this experiment, the target named is 3-hydroxyacyl-CoA dehydrogenase type-2 (Homo sapiens) (UniProt Q99714). Put plainly: qHTS Assay for Inhibitors of HADH2 (Hydroxyacyl-Coenzyme A Dehydrogenase, Type II). Further: nearly all actives have a fitted effect of over 60% in size. To be noted: recombinant HADH2, NADH fluorescence, beta-hydroxybutyryl-CoA; series mostly up to 57.1 µM; activity change, negative = inhibition: at the top concentration. From the text: Assay Overview: NIH Molecular Libraries Screening Centers Network [MLSCN] NIH Chemical Genomics Center [NCGC] Structural Genomics Consortium [SGC] Grant Number: None HADH2: Hydroxyacyl-Coenzyme A dehydrogenase, type II, was supplied by researchers at the Structural Genomics Consortium, Oxford University lab (PI Udo Oppermann). The mitochondrial enzyme 17-hydroxysteroid dehydrogenase type 10 (HSD17-10) previously classified as type II hydroxyacyl-CoA dehydrogenase (HADH2) catalyzes the NAD+ dependent oxidation of a variety of substrates including acyl-CoAs, androgens and neurosteroids as well as bile acids(Shafqat N, Marschall HU, Filling C, et al. Biochemical Journal. 2003;376(Pt 1):49-60). The role in neurodegeneration by binding to amyloid-peptide led to its identification (Oppermann UC, et al FEBS Letters. 1999;451(3):238-242 and Yan SD, et al. Nature. 1997;389(6652):689-695), and mutations in its gene appear to be causative for 2-methyl-3-hydroxybutyryl-CoA dehydrogenase deficiency (Ofman R, et al. American Journal of Human Genetics. 2003;72(5):1300-1307). The enzyme was produced by E.coli fermentation as His-tagged recombinant for the purpose of X-ray structure determination, and had been mass-spectrometry characterized. Inhibition of HADH2 activity was screened by utilizing beta-hydroxybutyryl coenzyme A as an electron donor and NAD+ as an electron acceptor/cofactor. An increase in the fluorescence intensity due to conversion of NAD+ to NADH was used to measure the enzyme activity.
Sequence of 3-hydroxyacyl-CoA dehydrogenase type-2 (Homo sapiens) (Q99714 whole entry, looked up): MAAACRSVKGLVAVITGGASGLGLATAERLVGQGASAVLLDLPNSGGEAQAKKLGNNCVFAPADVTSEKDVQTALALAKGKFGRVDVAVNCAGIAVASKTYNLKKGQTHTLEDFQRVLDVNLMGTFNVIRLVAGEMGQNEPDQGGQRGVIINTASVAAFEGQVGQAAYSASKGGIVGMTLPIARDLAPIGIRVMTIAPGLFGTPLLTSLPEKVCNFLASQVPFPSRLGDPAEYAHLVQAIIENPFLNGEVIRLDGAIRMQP
Sequence of 3-hydroxyacyl-CoA dehydrogenase type-2 (Homo sapiens) (Q99714 whole entry, looked up): as above
Assay Protocol: Buffer: 100 mM Tris-HCl pH 9.0, containing 0.01 % Tween-20. Reagents/Controls: Buffer in columns 3 and 4 as negative control (no enzyme). Substrate/cofactor solution: 1 mM NAD+ and 90 uM beta-hydroxybutyryl coenzyme A (Sigma-Aldrich, St. Louis, MO) final concentrations dispensed throughout the plate. Enzyme: 20 nM HADH2 final concentration in columns 1, 2, 5-48. Column 1 is neutral (100% activity). Column 2 contained titration of apomorphine (Sigma-Aldrich, A 4393, PubChem CID 2215, top concentration 500 uM, then 1:2 dilution in duplicate) Assay Steps: Three uL of enzyme were dispensed to 1536-well Greiner black solid bottom plates. Compounds and controls (23 nL) were transferred via Kalypsys PinTool. The plates were incubated for 15 min at room temperature, and then 1 uL of substrate/cofactor solution was added to start the reaction. The plates were immediately transferred to and read every 30 seconds for 4 min on ViewLux High-throughput CCD imager (Perkin-Elmer) using 360 nm excitation and 450 nm emission fluorescence protocol. The fluorescence intensity difference between the last and the first time points was used to compute reaction progress.
On the technique in general: In qHTS, concentration-response curves come from the screen itself.
As for `CC(C)NC(=O)N1CCC2(CC1)CCN(C(=O)c1cccn1C)CC2`, the “activity change, negative = inhibition” value was -0.373% (inactive).

Take `COC(=O)c1ccccc1NC(=O)c1ccccc1NS(C)(=O)=O`: the “activity change, negative = inhibition” value was -21.3% (inactive). Same read-out and setting: as for `O=C(Cn1c(=O)sc2ccccc21)Nc1nc2c(s1)CCCC2`, the figure is -1.57% (inactive); as for `CCc1cc(=O)oc2cc(C)cc(OC(C)C(=O)O)c12` (stereo not given), 35.9% (inactive). As for `CCOc1ccc2[nH]c(=O)c(C(c3nnnn3CCOC)N3CCOCC3)cc2c1` (stereo not given), the Potency is 25.1 µM (active). Consider `CC(C)CC1(C(=O)NCc2ccccn2)C=CCN1C(=O)c1ccccc1` (stereo not given), for which the “activity change, negative = inhibition” value is 1.17% (inactive). Consider `O=C(c1ccc(F)cc1)C1CCN(CCCCc2ccccc2)CC1`, for which the “activity change, negative = inhibition” value was 9.57% (inactive). For `Fc1ccc(-c2nnc(CSc3nnc(-c4ccc5c(c4)OCO5)o3)o2)cc1`, the “activity change, negative = inhibition” value was 6.68% (inactive).

As for `CC(=O)N1CCC2(CC1)CCN(c1ccncc1)CC2`, the “activity change, negative = inhibition” value was -5.97% (inactive). In the case of `COC(=O)C1=C(C)N(Cc2ccccc2)C2=C3C(=O)N(c4ccccc4)C(=O)C3[C@@](O)(C(=O)OC)C(=O)N2C1c1ccccc1` (stereo not given in full), the activity change, negative = inhibition was 10.1% [at 11.4 µM] (inactive) and 2.48% [at 11.4 µM] (inactive). With `NS(=O)(=O)c1ccc(CCNC(=O)Nc2ccc(Cl)cc2)cc1`, the activity change, negative = inhibition was 16% [at 11.4 µM] (inactive). Regarding `Cc1cccc(NC(=O)CSc2nc3c(c(=O)[nH]2)CCC3)c1C`, the “activity change, negative = inhibition” value is 2.6% (inactive). Take `COc1ccccc1N1CCN(CCN2C(=O)c3ccccc3C(C)(C)C2=O)CC1`: the “activity change, negative = inhibition” value was 5.74% (inactive). As for `COc1ccc(OC)c(Nc2nc(-c3ccc(O)c(O)c3)cs2)c1`, the Potency is 0.126 µM (active). Regarding `Cn1c(-c2ccco2)nc2cc3ccccc3cc21`, the Potency is 31.6 µM (active).

Take `c1ccc(Nc2nc(-c3ccncc3)cs2)nc1`: the “activity change, negative = inhibition” value is 4.64% (inactive). As to `COC(=O)c1ccc(C(NC(=O)OCc2ccccc2)/C(C)=C/[C@@H](C)C(=O)NCc2cc(C)on2)cc1` (stereo not given in full), the “activity change, negative = inhibition” value was 6.01% (inactive).

Consider `COC(=O)C1(C)C=CCN1C(=O)c1ccccc1` (stereo not given), for which the “activity change, negative = inhibition” value is 5.4% (inactive). Consider `O=c1nc2s/c(=C\c3ccco3)c(=O)n2nc1Cc1ccccc1`, for which the Potency was 7.94 µM (active). `Cc1cc(C)c2nc3c(c([C@H](O)[C@@H]4CCCCN4)c2c1)CC/C3=C/c1ccc(Cl)cc1`: the activity change, negative = inhibition was 12.8% [at 11.4 µM] (inactive). Same read-out and setting: next, `CC(C)c1cc(CN(C)C)c(O)c(C(C)(C)C)c1`: -0.755% [at 11.4 µM] (inactive); `COc1ccc(CNC(=O)c2cc3c(=O)n4ccccc4nc3n(CC3CCCO3)c2=N)cc1` (stereo not given): -24.1% (inactive). Take `O=C(c1ccco1)N1CCC2(CC1)CN(c1ncccn1)C2`: the “activity change, negative = inhibition” value is 2.51% (inactive). Take `O=c1[nH]nc(Cc2ccccn2)c2ccccc12`: the “activity change, negative = inhibition” value was -3.94% (inactive). Consider `Cn1c(C(=O)N2CCC(C(N)=O)CC2)cc2c(=O)n(C)c3ccccc3c21`, for which the Potency result is “inactive”. Turning to `Cc1ccc(OCC(=O)Nc2ccc(-c3nc4ncccc4o3)cc2)cc1`, the “activity change, negative = inhibition” value is -29.8% (inactive).

Regarding `O=C(O)c1ccc(Cl)c(S(=O)(=O)Nc2ccccc2Cl)c1`, the “activity change, negative = inhibition” value is 0.423% (inactive). Take `Cc1cc(C)c2c(n1)nn1c(N3CCOCC3)cc(C)nc21`: the Potency is 25.1 µM (active). For the compound `CCn1c(SCC(=O)NCC2CCCO2)nc2cc(S(=O)(=O)N3CCCCC3)ccc21` (stereo not given), the “activity change, negative = inhibition” value is -5.2% (inactive).

On to `CCCc1nc2ccccc2c(=O)n1/N=C/c1ccc(O)c(O)c1`, for which the “activity change, negative = inhibition” value was 3.33% (inactive). For `COC(=O)[C@@]1(Cc2ccc(F)cc2)[C@H]2c3cc(C(=O)N4CCCC4)n(Cc4ccc(OC(F)(F)F)cc4)c3C[C@H]2CN1C(=O)c1ccccc1`, the “activity change, negative = inhibition” value was 19.7% (inactive).

Regarding `O=C1NC(=O)[C@@](Cc2ccccc2)(c2cccnc2)N1`, the activity change, negative = inhibition is 1.4% [at 11.4 µM] (inactive). In the case of `O=C(c1ccccc1)N1CCN(C(=O)N2CCCCC2)CC1`, the Potency entry was “inactive”. In the case of `CC(C)=CCC/C(C)=C/CO/N=C1/C[C@@H](O)[C@@H](O)[C@@H]2[C@@H]3C(=O)N(C(C)(C)C)C(=O)[C@H]3CC[C@H]12`, the activity change, negative = inhibition was 2.13% [at 11.4 µM] (inactive). As to `CCC(=O)Nc1sc(C(=O)N2CCCCC2)c(C)c1C#N`, the Potency entry was “inactive”. `c1ccc(-c2cn3cccnc3n2)cc1`: the Potency is 12.6 µM (active).

For `CC(=O)Oc1cccc(N2C(=O)C3CC=C(Cl)CC3C2=O)c1` (stereo not given), the “activity change, negative = inhibition” value is -2.48% (inactive).

With `Oc1c(Cl)cc(Cl)c(Cl)c1Cc1c(O)c(Cl)cc(Cl)c1Cl`, the Potency is 7.94 µM (active). For the compound `COc1ccc(C(=O)n2nc(-c3ccc(C)cc3)nc2N)cc1OC`, the Potency was 31.6 µM (active). As to `CS(=O)(=O)N1CCC2(CC1)CN(Cc1cc(C(F)(F)F)cc(C(F)(F)F)c1)C2`, the “activity change, negative = inhibition” value was 7.84% (inactive).

Take `COc1cccc(Cn2c(=O)c(-c3ccccc3)nc3cnc(OC)nc32)c1`: the “activity change, negative = inhibition” value is 2.81% (inactive). Take `CC(C)c1ccc2c([Si](C)(C)C)c3c(nc2c1)-c1cccc(=O)n1C3`: the “activity change, negative = inhibition” value was 34.4% (inactive). With `O=C(COC(=O)c1ccc(Oc2ccccc2)cc1)Nc1nnc(-c2ccccc2)o1`, the “activity change, negative = inhibition” value is 2.91% (inactive). For `CC(C)[C@@H](CC(=O)N[C@@H]1CCNC[C@H]1C(=O)N[C@H](CC(=O)N[C@@H](CCC(=O)O)CC(=O)O)Cc1ccccc1)NC(=O)C[C@H](CO)NC(=O)[C@@H]1CNCC[C@H]1N`, the “activity change, negative = inhibition” value is -15.2% (inactive). In the case of `CN1CCc2nc(-c3ccccc3)c(-c3ccccc3)cc2C1`, the activity change, negative = inhibition is -8.44% [at 11.4 µM] (inactive).

With `Cc1ccc(Br)cc1`, the “activity change, negative = inhibition” value is -4.88% (inactive). In the case of `O=C(Nc1nc(-c2ccc3c(c2)OCO3)cs1)c1ccncc1`, the “activity change, negative = inhibition” value is 1.46% (inactive).

Regarding `CCOc1ccccc1C1C(C(=O)OC)=CN(C)C=C1C(=O)OC`, the Potency was 31.6 µM (active). Turning to `COC(=O)C1(Cc2ccccc2)C=C2C(=C(C)C(=O)C2C)CN1` (stereo not given), the “activity change, negative = inhibition” value is -6.45% (inactive). Consider `CC(=NCc1ccco1)C1=C(O)c2ccccc2C1=O`, for which the “activity change, negative = inhibition” value was -18% (inactive).
